Experimental data reported in PubChem BioAssay (NCATS).
Results filed as inconclusive are left out. The source made the active and inactive calls. Calls come from the whole dose curve; as a rule, active = well fitted curve in the direction sought with a large enough effect; inconclusive = small, poorly fitted or top-dose-only effect, or another doubt; inactive = no such curve, though single readings can be large; an effect the other way counts as inactive or inconclusive.

Tests used:
[1] = Primary redox qHTS assay for identification of artifact compounds. (AID 1845223)
Summary of the method: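 Redox-cycling detection via DTT (250 uM final) oxidation coupled to Amplex Red (25 uM)/HRP (250 mU/mL) in HBSS. 15 min preincubation plus 30 min after DTT, room temperature. Ex/Em 525/598 nm; 4-parameter Hill fit against DMSO and 10 uM DA3003.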

[2] = Quantitative High-Throughput drug screen in 47 multiple myeloma cell lines against the NCATS MIPE library collection: FR4_PLB cell viability assay (AID 1918924; note: nearly all actives have a fitted effect of over 35% in size; note: potency is the fitted concentration of half-maximal effect)
Summary of the method: (§1)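 qHTS of the MIPE 4.0 collection: 500 myeloma cells/well, 48 h drug exposure at 37C in 5% CO2, then CellTiter-Glo for 5 min at room temperature before luminescence reading.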

[3] = Quantitative High-Throughput drug screen in 47 multiple myeloma cell lines against the NCATS MIPE library collection: Delta47_JCRB cell viability assay (AID 1918925; note: nearly all actives have a fitted effect of over 45% in size; note: potency is the fitted concentration of half-maximal effect)
Summary of the method: as §1

[4] = Quantitative High-Throughput drug screen in 47 multiple myeloma cell lines against the NCATS MIPE library collection: EJM_DSMZ cell viability assay (AID 1918926; note: nearly all actives have a fitted effect of over 30% in size; note: potency is the fitted concentration of half-maximal effect)
Summary of the method: as §1

[5] = Quantitative High-Throughput drug screen in 47 multiple myeloma cell lines against the NCATS MIPE library collection: AMO1_DSMZ cell viability assay (AID 1918927; note: nearly all actives have a fitted effect of over 30% in size; note: potency is the fitted concentration of half-maximal effect)
Summary of the method: as §1

[6] = Quantitative High-Throughput drug screen in 47 multiple myeloma cell lines against the NCATS MIPE library collection: ARP1_JJKsccF8 cell viability assay (AID 1918928; note: nearly all actives have a fitted effect of over 40% in size; note: potency is the fitted concentration of half-maximal effect)
Summary of the method: (§2)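 500 cells/well; MIPE 4.0 library pinned in; 48 h, 37 °C, 5% CO2; CellTiter-Glo ATP luminescence. Controls: DMSO = 100% viability, medium only = 0%.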

[7] = Quantitative High-Throughput drug screen in 47 multiple myeloma cell lines against the NCATS MIPE library collection: ARD_JJKsccE7 cell viability assay (AID 1918929; note: potency is the fitted concentration of half-maximal effect)
Summary of the method: as §1

[8] = Quantitative High-Throughput drug screen in 47 multiple myeloma cell lines against the NCATS MIPE library collection: Karpas620_DSMZ cell viability assay (AID 1918959); note: nearly all actives have a fitted effect of over 30% in size; note: potency is the fitted concentration of half-maximal effect
Summary of the method: as §1

[9] = Quantitative High-Throughput drug screen in 47 multiple myeloma cell lines against the NCATS MIPE library collection: KMM1_JCRB cell viability assay (AID 1918960); note: nearly all actives have a fitted effect of over 30% in size; note: potency is the fitted concentration of half-maximal effect
Summary of the method: as §2

[10] = Quantitative High-Throughput drug screen in 47 multiple myeloma cell lines against the NCATS MIPE library collection: Karpas417_ECACC cell viability assay (AID 1918961); conditions: Karpas417 myeloma viability, CellTiter-Glo ATP luminescence, 48 h; viability (% of DMSO): at 45.8 µM (top of the series); note: potency is the fitted concentration of half-maximal effect
Summary of the method: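 Luminescent ATP measurement with CellTiter-Glo gives viability, scaled between DMSO-only wells (100%) and media-only wells (0%). Cells, 500 per well, faced library compounds for 48 hours at 37C.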

Measured: Potency

O=C1CCC[C@@H]2[C@H]3CCC[N+]4([O-])CCC[C@@H](CN12)[C@@H]34 (some centres not stated)
not listed: [9] | [10]
inactive: all other assays above

CC1COC2(CCN(c3nc(=O)c4cc(C(F)(F)F)cc([N+](=O)[O-])c4s3)CC2)O1 (configuration not stated)
not listed: [10]
inactive: all other assays above

CN1CCC(CNc2ccc3ncc(-c4cccc(OC(F)(F)F)c4)n3n2)CC1
inactive: [1]
active: [2] 18.7 µM | [3] 4.69 µM | [4] 26.4 µM | [5] 13.2 µM | [6] 13.2 µM | [7] 11.8 µM | [8] 10.5 µM | [9] 16.6 µM | [10] 10.5 µM

Cc1cn2c(-c3cn[nH]c3)cnc2c(Nc2ccc(C(=O)N3CCNCC3)cc2F)n1
inactive: [1] | [5]
active: [2] 16.6 µM | [3] 7.43 µM | [4] 18.7 µM | [6] 23.5 µM | [7] 5.9 µM

Cc1cc(Nc2cc(CN3CCOCC3)c3nc(C)c(Cc4ccc(Cl)cc4F)n3n2)n[nH]1
active: [2] 7.43 µM | [3] 10.5 µM | [4] 16.6 µM | [5] 0.526 µM | [6] 13.2 µM
inactive: [1]

Cc1ccc(C(=O)Nc2cccc(C(F)(F)F)c2)cc1-c1ccc2nc(NCCN3CCOCC3)ncc2c1
active: [2] 10.5 µM | [3] 13.2 µM | [4] 16.6 µM | [5] 3.72 µM | [6] 8.33 µM | [7] 2.64 µM | [8] 2.64 µM | [10] 1.18 µM
inactive: [1]

CNc1nccc(-c2cccnc2Oc2cc(C(=O)Nc3cccc(C(F)(F)F)c3)ccc2C)n1
inactive: [1]
active: [2] 16.6 µM | [3] 16.6 µM | [4] 16.6 µM | [5] 9.35 µM | [6] 23.5 µM | [7] 9.35 µM | [8] 5.9 µM

C=CCn1c(=O)c2cnc(Nc3ccc(N4CCN(C)CC4)cc3)nc2n1-c1cccc(C(C)(C)O)n1
inactive: [1]
active: [2] 0.132 µM | [3] 0.418 µM | [4] 1.48 µM | [5] 0.59 µM | [6] 1.18 µM | [7] 0.264 µM

Cc1cc(Nc2ncnc3ccc(-c4ccc(CNCCS(C)(=O)=O)o4)cc23)ccc1Oc1ccn2ncnc2c1
active: [2] 18.7 µM | [3] 1.66 µM | [4] 20.9 µM | [5] 0.935 µM | [6] 11.8 µM | [7] 2.35 µM | [8] 5.26 µM
inactive: [1]

O=C(Cc1ccc(-c2ccc(OCCN3CCOCC3)cc2)cn1)NCc1ccccc1
inactive: [1]
active: [2] 0.0093 µM | [3] 0.0264 µM | [4] 0.0662 µM | [5] 0.0132 µM | [6] 0.0166 µM | [7] 0.0166 µM

CCn1nnc2c(N3CCOCC3)nc(-c3ccc(NC(=O)Nc4ccc(C(=O)N5CCN(C)CC5)cc4)cc3)nc21
inactive: [1]
active: [2] 0.0074 µM | [3] 0.0132 µM | [4] 0.469 µM | [5] 0.0526 µM | [6] 0.0662 µM

O=C(c1ccc(Nc2nccc(-c3cc4ccccc4s3)n2)cc1)N1CCC(N2CCCC2)CC1
active: [2] 13.2 µM | [3] 2.96 µM | [4] 18.7 µM | [5] 7.43 µM | [6] 13.2 µM | [7] 9.35 µM | [8] 4.18 µM | [10] 2.09 µM
inactive: [1]

C#Cc1cccc(Nc2ncnc3cc(OC)c(OCCCCCCC(=O)NO)cc23)c1
active: [2] 0.0743 µM | [3] 0.0662 µM | [4] 0.469 µM | [5] 0.0526 µM | [6] 0.118 µM | [7] 0.0743 µM | [8] 0.0743 µM | [9] 0.0526 µM
inactive: [1]

COc1ccc(-c2cc3c(C)nc(N)nc3n(C3CCC(OCCO)CC3)c2=O)cn1 (configuration not stated)
active: [2] 0.0332 µM | [3] 0.0118 µM | [4] 0.132 µM | [5] 0.0418 µM | [6] 0.0209 µM | [7] 0.187 µM | [8] 0.132 µM | [9] 0.0235 µM
inactive: [1]

Cc1cn(-c2cc(NC(=O)c3ccc(C)c(Nc4nccc(-c5cccnc5)n4)c3)cc(C(F)(F)F)c2)cn1
inactive: [1] | [3] | [5]
active: [2] 20.9 µM | [4] 18.7 µM

OCCCNc1cc(-c2ccnc(Nc3cccc(Cl)c3)n2)ccn1
inactive: [1]
active: [2] 0.118 µM | [3] 0.0264 µM | [4] 0.118 µM | [5] 0.0743 µM | [6] 0.105 µM | [7] 0.0743 µM | [8] 0.0662 µM | [9] 0.0526 µM | [10] 0.0469 µM
